Here are results for 10 molecules from PubChem BioAssay (NCI).

The structures appear in SMILES notation. The panel holds about 79,000 compounds, 15% with a hit somewhere; the sample as a whole holds those more often. Values without a mark were called inactive. Active and inactive are the calls of the source. Cut-off read from the data, not from the text of the source: active = growth inhibition above about 70%; inactive = the rest.

Assay [1] is described as follows: NCI Yeast Anticancer Drug Screen. Data for the rad50 strain (AID 155).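 Note: 0% = growth of vehicle-only cultures of the same strain.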 The note with it: S. cerevisiae rad50 strain growth inhibition, hits give high values. A digest of the protocol:
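Relative growth inhibition (compound vs vehicle) was measured in yeast with a defined repair-gene alteration.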

The nature of assay [2]: NCI Yeast Anticancer Drug Screen. Data for the mec2-1 strain (AID 157). The note with it: S. cerevisiae mec2-1 strain, hits give high values. A digest of the protocol:
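Readout is yeast growth inhibition, normalised to vehicle-treated controls, in the mec2-1 strain exposed to compound.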

The nature of assay [3]: NCI Yeast Anticancer Drug Screen. Data for the sgs1 mgt1 strain (AID 161).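 Note: 0% = growth of cultures given vehicle only.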 The note with it: S. cerevisiae sgs1 mgt1 strain, hits give high values. A digest of the protocol:
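Growth of a repair-deficient yeast mutant was monitored after compound treatment and expressed as inhibition relative to vehicle-treated cultures.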

Assay [4] in a line: NCI Yeast Anticancer Drug Screen. Data for the cln2 rad14 strain (AID 165).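 Note: 0% = growth equal to vehicle treated cultures.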 The note with it: S. cerevisiae cln2 rad14 strain, hits give high values. The method, boiled down: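 Relative to vehicle controls, growth inhibition of compound-treated cln2 rad14 yeast was recorded.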
A short description of assay [5]: NCI Yeast Anticancer Drug Screen. Data for the bub3 strain (AID 167). Conditions: S. cerevisiae bub3 mutant strain, hits give high values. A digest of the protocol:
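Screening used yeast with an engineered genetic alteration affecting cell cycle control. Compound-exposed cultures were compared with vehicle cultures, and reduced growth was taken as inhibition.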

The nature of assay [6]: NCI Yeast Anticancer Drug Screen. Data for the mlh1 rad18 strain (AID 175). Conditions: S. cerevisiae mlh1 rad18 strain growth inhibition, hits give high values. A digest of the protocol: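 Test agents were incubated with a yeast strain of defined genotype (DNA damage repair defect). Inhibition of growth was derived by comparison with vehicle-exposed cultures.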
Where [7] appears, read: at 5.0 µM (retest, dose inferred, filed as 0.5).
Setting [8] is: at 50.0 µM (retest, dose inferred, filed as 5.0).

Consider `NC1=C(Br)C(=O)c2ncccc2C1=O`, for which the growth inhibition in assay [1] (setting [7]) is 56%; in assay [1] (setting [8]), 94% (active); in assay [1] (at 50.0 µM), 87.7% (active); in assay [2] (setting [7]), 19%; in assay [2] (setting [8]), 86% (active); in assay [2] (at 50.0 µM), 91.5% (active). Further, the growth inhibition in assay [3] (setting [7]) was 34%; in assay [3] (setting [8]), 93% (active); in assay [3] (at 50.0 µM), 91.5% (active); in assay [4] (setting [7]), 18%; in assay [4] (setting [8]), 90% (active); in assay [4] (at 50.0 µM) it was 90% (active). The growth inhibition was 9% in assay [5] (setting [7]); 83% (active) in assay [5] (setting [8]); 90.3% (active) in assay [5] (at 50.0 µM); 50% in assay [6] (setting [7]); 95% (active) in assay [6] (setting [8]).
On to `CN1CCc2cc3c(c4c2C1C(O)c1ccccc1-4)OCO3` (stereo not drawn), for which the growth inhibition was 17% in assay [1] (setting [7]); 32% in assay [1] (setting [8]); 31.4% in assay [1] (at 50.0 µM); 12% in assay [2] (setting [7]); 9% in assay [2] (setting [8]); 17.7% in assay [2] (at 50.0 µM). The growth inhibition was 9% in assay [3] (setting [7]); 7% in assay [3] (setting [8]); 26.6% in assay [3] (at 50.0 µM); 7% in assay [4] (setting [7]); 17% in assay [4] (setting [8]); 31.8% in assay [4] (at 50.0 µM). For the same molecule, the growth inhibition was 7% in assay [5] (setting [7]); 27% in assay [5] (setting [8]); 36.6% in assay [5] (at 50.0 µM); 13% in assay [6] (setting [7]); 11% in assay [6] (setting [8]); 15% in assay [6] (at 50.0 µM).
`O=C1C=CC(=O)c2c(O)c(CO)c(CO)c(O)c21`: the growth inhibition was 28% in assay [1] (setting [7]); 95% (active) in assay [1] (setting [8]); 75.4% (active) in assay [1] (at 50.0 µM); 27% in assay [2] (setting [7]); 96% (active) in assay [2] (setting [8]); 84.4% (active) in assay [2] (at 50.0 µM). For the same molecule, the growth inhibition in assay [3] (setting [7]) was 28%; in assay [3] (setting [8]), 94% (active); in assay [3] (at 50.0 µM), 51%; in assay [4] (setting [7]) it was 24%; in assay [4] (setting [8]), 84% (active); in assay [4] (at 50.0 µM), 15.5%. The growth inhibition was 40% in assay [5] (setting [7]); 98% (active) in assay [5] (setting [8]); 74.2% (active) in assay [5] (at 50.0 µM); 30% in assay [6] (setting [7]); 96% (active) in assay [6] (setting [8]).
For the molecule `Cc1cc(C(=C2C=CC(=Nc3ccccc3)C=C2)c2ccc(Nc3ccccc3)cc2)ccc1N`, the growth inhibition in assay [1] (setting [7]) is 6%; in assay [1] (setting [8]) it was 60%; in assay [1] (at 50.0 µM), 43.8%; in assay [2] (setting [7]) it was 7%; in assay [2] (setting [8]), 82% (active); in assay [2] (at 50.0 µM), 88.4% (active). Further, the growth inhibition in assay [3] (setting [7]) is -5%; in assay [3] (setting [8]), 79% (active); in assay [3] (at 50.0 µM) it was 65.3%; in assay [4] (setting [7]), -8%; in assay [4] (setting [8]), 69%; in assay [4] (at 50.0 µM), 25.5%. For the same molecule, the growth inhibition was 30% in assay [5] (setting [7]), 75% (active) in assay [5] (setting [8]) and 83.3% (active) in assay [5] (at 50.0 µM).
For the molecule `CC1(C)OC2C(COC(c3ccccc3)(c3ccccc3)c3ccccc3)OC(c3c[nH]c4c(N)ncnc34)C2O1` (stereo not drawn), the growth inhibition is 9% in assay [1] (setting [7]); 99% (active) in assay [1] (setting [8]); 98.9% (active) in assay [1] (at 50.0 µM); 40% in assay [2] (setting [7]); 99% (active) in assay [2] (setting [8]); 99.1% (active) in assay [2] (at 50.0 µM). Besides, the growth inhibition in assay [3] (setting [7]) is -6%; in assay [3] (setting [8]), 99% (active); in assay [3] (at 50.0 µM), 99.2% (active); in assay [4] (setting [7]) it was -20%; in assay [4] (setting [8]) it was 99% (active); in assay [4] (at 50.0 µM) it was 97.7% (active). For the same molecule, the growth inhibition in assay [5] (setting [7]) is 10%; in assay [5] (setting [8]), 99% (active); in assay [5] (at 50.0 µM), 98.8% (active); in assay [6] (setting [7]), 25%; in assay [6] (setting [8]), 99% (active); in assay [6] (at 50.0 µM), 98.7% (active).
As for `COC1CC(C)C(OC)c2cc(O)cc(c2O)NC(=O)/C(C)=C/C=C\C(C)C(OC(N)=O)/C(C)=C\C(C)C1OC` (stereo not drawn), the growth inhibition in assay [1] (setting [7]) was 94% (active); in assay [1] (setting [8]) it was 97% (active); in assay [1] (at 50.0 µM), 91.2% (active); in assay [2] (setting [7]) it was 95% (active); in assay [2] (setting [8]), 97% (active); in assay [2] (at 50.0 µM) it was 92.5% (active). For the same molecule, the growth inhibition was 97% (active) in assay [3] (setting [7]); 98% (active) in assay [3] (setting [8]); 91.3% (active) in assay [3] (at 50.0 µM); 88% (active) in assay [4] (setting [7]); 95% (active) in assay [4] (setting [8]); 89.8% (active) in assay [4] (at 50.0 µM). For the same molecule, the growth inhibition in assay [5] (setting [7]) was 97% (active); in assay [5] (setting [8]) it was 98% (active); in assay [5] (at 50.0 µM) it was 90.7% (active); in assay [6] (setting [7]) it was 96% (active); in assay [6] (setting [8]) it was 97% (active); in assay [6] (at 50.0 µM), 90% (active).
As to `O=C1/C(=C/c2ccccc2)CCC/C1=C\c1ccccc1`, the growth inhibition is 27% in assay [1] (setting [7]); 60% in assay [1] (setting [8]); 83.8% (active) in assay [1] (at 50.0 µM); 29% in assay [2] (setting [7]); 77% (active) in assay [2] (setting [8]); 86.6% (active) in assay [2] (at 50.0 µM). Besides, the growth inhibition in assay [3] (setting [7]) is 36%; in assay [3] (setting [8]), 72% (active); in assay [3] (at 50.0 µM), 82.3% (active); in assay [4] (setting [7]) it was 21%; in assay [4] (setting [8]) it was 52%; in assay [4] (at 50.0 µM), 80.3% (active). Besides, the growth inhibition is 41% in assay [5] (setting [7]); 69% in assay [5] (setting [8]); 84.8% (active) in assay [5] (at 50.0 µM); 58% in assay [6] (setting [7]); 76% (active) in assay [6] (setting [8]).
Turning to `CCC1CCCCN1C(=S)N/N=C(\C)c1ccccn1` (stereo not drawn), the growth inhibition in assay [1] (setting [7]) was 29%; in assay [1] (setting [8]) it was 98% (active); in assay [1] (at 50.0 µM), 90.5% (active); in assay [2] (setting [7]), 19%; in assay [2] (setting [8]) it was 99% (active); in assay [2] (at 50.0 µM) it was 94.1% (active). The growth inhibition is 28% in assay [3] (setting [7]); 99% (active) in assay [3] (setting [8]); 89.8% (active) in assay [3] (at 50.0 µM); 21% in assay [4] (setting [7]); 99% (active) in assay [4] (setting [8]); 91.7% (active) in assay [4] (at 50.0 µM). The growth inhibition in assay [5] (setting [7]) was 21%; in assay [5] (setting [8]) it was 99% (active); in assay [5] (at 50.0 µM), 90% (active).
Turning to `O=[N+]([O-])c1ccc(C2N(Cc3ccc(Cl)cc3)CCN2Cc2ccc(Cl)cc2)cc1`, the growth inhibition in assay [1] (setting [7]) was 58%; in assay [1] (setting [8]), 94% (active); in assay [1] (at 50.0 µM), 82.2% (active); in assay [2] (setting [7]) it was 48%; in assay [2] (setting [8]), 97% (active); in assay [2] (at 50.0 µM) it was 56.5%. Moreover, the growth inhibition in assay [3] (setting [7]) is 79% (active); in assay [3] (setting [8]), 100% (active); in assay [3] (at 50.0 µM), 85.8% (active); in assay [4] (setting [7]), 51%; in assay [4] (setting [8]), 95% (active); in assay [4] (at 50.0 µM), 64.5%. Further, the growth inhibition in assay [5] (setting [7]) was 78% (active); in assay [5] (setting [8]), 99% (active); in assay [5] (at 50.0 µM) it was 87.6% (active).
On to `CC1=C(C2=C(C)C(=O)C(=O)c3cc(C)ccc32)c2ccc(C)cc2C(=O)C1=O`, for which the growth inhibition was 89% (active) in assay [1] (setting [7]); 98% (active) in assay [1] (setting [8]); 86.7% (active) in assay [1] (at 50.0 µM); 95% (active) in assay [2] (setting [7]); 99% (active) in assay [2] (setting [8]); 91.5% (active) in assay [2] (at 50.0 µM). The growth inhibition is 98% (active) in assay [3] (setting [7]); 99% (active) in assay [3] (setting [8]); 91.8% (active) in assay [3] (at 50.0 µM); 71% (active) in assay [4] (setting [7]); 98% (active) in assay [4] (setting [8]); 89.8% (active) in assay [4] (at 50.0 µM). Further, the growth inhibition in assay [5] (setting [7]) is 98% (active); in assay [5] (setting [8]), 99% (active); in assay [5] (at 50.0 µM) it was 90.9% (active); in assay [6] (setting [7]) it was 97% (active); in assay [6] (setting [8]) it was 99% (active); in assay [6] (at 50.0 µM), 91% (active).
